We go through 40 compounds from PubChem BioAssay (EPA / NIEHS).

Each structure is given as a SMILES string. Active and inactive are the calls of the source. The calls were made as follows: active = hit-call score of the fitted dose curve at least 0.9, where 1 is the maximum; inactive = score below 0.9.

This assay in a line: ATG_FoxO_CIS: Attagene CIS-FACTORIAL HepG2 Assay for human Forkhead box O (FoxO) (AID 2282943). The settings on record: HepG2 Attagene cis-reporter, FoxO element, mRNA; actives raise or lower the signal. As for the experimental part: ATG_CIS is a cell-based, multiplexed-readout assay that uses HepG2, a human liver cell line, with measurements taken at 24 hours after chemical dosing in a 24-well plate.ATG_FoxO_CIS is one of 52 assay component(s) measured or calculated from the ATG_CIS assay. It is designed to make measurements of mRNA induction, a form of inducible reporter, as detected with fluorescence intensity signals by Reverse transcription polymerase chain reaction (RT-PCR) and Capillary electrophoresis technology.Data from the assay component ATG_FoxO_CIS was analyzed into 1 assay endpoint. This assay endpoint, ATG_FoxO_CIS, was analyzed with bidirectional fitting relative to DMSO as the negative control and baseline of activity. Using a type of inducible reporter, measures of mRNA for gain or loss-of-signal activity can be used to understand the reporter gene at the transcription factor-level as they relate to the gene FOXO1 and FOXO3. Furthermore, this assay endpoint can be referred to as a primary readout, because this assay has produced multiple assay endpoints where this one serves a reporter gene function. To generalize the intended target to other relatable targets, this assay endpoint is annotated to the dna binding intended target family, where the subfamily is forkhead box protein.
Human liver HepG2 cells are transiently transfected with multiple reporter transcription units (MRTUs) in 6-well plates using FuGene 6 reagent (Roche; 3 ml FuGene/1 mg DNA). The MRTU constructs are regulated by a cis-regulating element (promoter). […] A major difference between the CIS and TRANS system is that in CIS activities of endogenous TFs are measured, whereas the TRANS assay evaluates changes in activities of exogenous, chimeric NR-Gal4 proteins. […] At the end of 24 hour incubation, total RNA was isolated using TriZol reagent (Invitrogen). The isolated RNA is then reverse-transcribed using oligo(dT) primer and Mo-MLV reverse transcriptase (Invitrogen) with DNAse I (Ambion) treatment for 30 min. The one-tenth of the produced cDNA was amplified by PCR using Taq DNA polymerase (Invitrogen) and two reporter sequence-specific primers. The PCR products were fluorescently labeled by primer extension with 6-arboxyfluorescein (6-FAM) 5'-labeled reporter sequence-specific primer (2 min at 95 C, 20 s at 68 C and 10 min at 72 C) and these products were digested with 5U of HpaI (New England Biolabs) for 2h at 37 C. The fragments were purified using Qiaquick PCR columns (Qiagen), analyzed on an ABI 3130xL genetic analyzer (Applied Biosystems) with peak positions identified by using a set of X-rhodamine (ROX)-labeled MapMarker1000 molecular weight standards (BioVentures). The raw capillary electrophoresis data was processed using Attagraph software (Attagene).
Regarding `FC(F)C(F)(F)OCC(Cn1cncn1)c1ccc(Cl)cc1Cl` (stereo not given), the call was inactive.
Still for that read-out and setting: next, `CCOP(=S)(OCC)Oc1ccc2c(C)c(Cl)c(=O)oc2c1`: “inactive”.
The same measure, in the same setting: the same measure for `CCOP(=O)(OCC)Oc1cc(C)nc(C(C)C)n1`: “inactive”.
Still for that read-out and setting: next, `COc1cc(OC)nc(Sc2cccc(Cl)c2C(=O)O)n1`: “inactive”; `CNC(=O)Oc1cccc2c1OC(C)(C)O2`: “inactive”; `O=c1ccc(=O)[nH][nH]1`: “inactive”.
With `CNC(=O)ON=C(C)SC`, the result was inactive.
Regarding `CN(C)[C@@H]1C(=O)C(C(N)=O)=C(O)[C@@]2(O)C(=O)C3=C(O)c4c(O)cccc4[C@@](C)(O)[C@H]3[C@H](O)[C@@H]12`, the result was inactive.
On the same count and under the same terms, the same measure for `CC(Oc1cccc(Cl)c1)C(=O)O` (stereo not given): “inactive”; for `CCOP(=S)(OCC)Oc1ccc([N+](=O)[O-])cc1`: “inactive”.
`CN1COCN(Cc2cnc(Cl)s2)C1=N[N+](=O)[O-]`: the compound was called inactive.
Regarding `CC1(C(=O)Nc2ccc(O)c(Cl)c2Cl)CCCCC1`, the result was inactive.
Same read-out and setting: next, `O=C(O)c1cc(Oc2ccc(C(F)(F)F)cc2Cl)ccc1[N+](=O)[O-]`: “inactive”; `CON=C(C(=O)OC)c1ccccc1CON=C(C)c1cccc(C(F)(F)F)c1`: “inactive”.
As to `CCCCOC(=O)c1ccccc1C(=O)O`, the compound was called inactive.
With `S=C1NCCN1`, the outcome was inactive.
For the compound `CCCOCC(=Nc1ccc(Cl)cc1C(F)(F)F)n1ccnc1`, the result was inactive.
For the compound `C=C(C)[C@H]1Cc2c(ccc3c2O[C@@H]2COc4cc(OC)c(OC)cc4[C@@H]2C3=O)O1`, the result was inactive.
In the case of `CCCCOC(=O)[C@@H](C)Oc1ccc(Oc2ccc(C#N)cc2F)cc1`, the compound was called inactive.
Still for that read-out and setting: the same measure for `CCCSP(=O)(OCC)SCCC`: “inactive”; for `CCC(CC)Nc1c([N+](=O)[O-])cc(C)c(C)c1[N+](=O)[O-]`: “inactive”.
As to `CC(C)[C@H](C(=O)O[C@H](C#N)c1cccc(Oc2ccccc2)c1)c1ccc(Cl)cc1`, the outcome was inactive.
In the case of `COP(=O)(OC)OC(Br)C(Cl)(Cl)Br` (stereo not given), the result was inactive.
For `CCc1cnc(C2=NC(C)(C(C)C)C(=O)N2)c(C(=O)O)c1` (stereo not given), the outcome was inactive.
With `C#CC(C)(C)NC(=O)c1cc(Cl)cc(Cl)c1`, the result was inactive.
Turning to `COc1cccc(C(=O)NN(C(=O)c2cc(C)cc(C)c2)C(C)(C)C)c1C`, the AC50 is 12.9 µM (active).
Turning to `C[N+]1(C)CCCCC1`, the compound was called inactive.
Regarding `CN(C)C(=O)Nc1cccc(C(F)(F)F)c1`, the result was inactive.
`CCC(=O)Nc1ccc(Cl)c(Cl)c1`: the outcome was inactive.
Regarding `CSC1=N[C@@](C)(c2ccccc2)C(=O)N1Nc1ccccc1`, the call was inactive.
As to `Nc1c(Cl)cc([N+](=O)[O-])cc1Cl`, the result was inactive.
Turning to `C#CCC1=C(C)C(OC(=O)C2C(C=C(C)C)C2(C)C)CC1=O` (stereo not given), the half-maximal activity concentration (AC50) is 90.3 µM (active).
As for `Nc1nc(N)nc(NC2CC2)n1`, the compound was classed as inactive.
`COP(=O)(OC)SCn1c(=O)oc2cc(Cl)cnc21`: the outcome was inactive.
On to `CCOP(=S)(Oc1cnc(C(C)(C)C)nc1)OC(C)C` (stereo not given), for which the compound was classed as inactive.
As for `COP(=O)(NC(C)=O)SC` (stereo not given), the compound was classed as inactive.
Take `CCCSP(=O)(OCC)Oc1ccc(Br)cc1Cl` (stereo not given): the compound was classed as inactive.
Same read-out and setting: next, `COc1ccc(C(=CC(=O)N2CCOCC2)c2ccc(Cl)cc2)cc1OC`: “inactive”; `Cc1nn(-c2cc(NS(C)(=O)=O)c(Cl)cc2Cl)c(=O)n1C(F)F`: “inactive”.
In the case of `CC(=NC#N)N(C)Cc1ccc(Cl)nc1`, the compound was called inactive.
